High-throughput results deposited in PubChem by Johns Hopkins Ion Channel Center.
A selection: hits, their analogues and other compounds. The true share with any hit is near 1.6%.
KCNQ2 pot – potentiators of rat KCNQ2 potassium channel; Potassium voltage-gated channel subfamily KQT member 2 (Rattus norvegicus), O88943; B-score at 10 µM; actives 0.54% (n = 310,000); AID 2239, 2010; CHO-K1 KCNQ2, FluxOR thallium flux fluorescence; stronger effect = higher value;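 active means fluorescence ratio B-score at least 3 SD of library B-scores, with initial fluorescence B-score within 3 of them, cut at about 5.3 in these data; same plate scores as AID 2156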;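 further: B-score of peak minus minimum over baseline fluorescence ratio after K+ and Tl+ stimulus; positive B-score means potentiation of KCNQ2 with more thallium influx and brighter signal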
KCNQ2 inh – rat KCNQ2 potassium channel inhibitors, primary screen, cell-based, CHO-K1, FluxOR thallium flux, B-score; 20 min; stronger effect = lower value; B-score at 10 µM; actives 1.1% (n = 310,000); AID 2156, 2009;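 active means fluorescence ratio B-score at most minus 3 library SDs, with starting brightness B-score within 2 library SDs, cut at about -5.5 in these data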
Kir21 confirm – mouse Kir2.1 channel blockers, retest, confirmation, cell-based, FluxOR thallium flux, duplicate. actives 41% (n = 2,300). Kir2.1-expressing cells, FluxOR thallium flux fluorescence; stronger effect = lower value. Tl flux remaining, % of negative control (stronger effect = lower value), % at 10 µM. AID 2032, 2009. shares compounds with KCNQ2 pot;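 active means Primary-screen hit whose thallium flux fell at least 3 control SD below untreated wells in both duplicates, with normal baseline fluorescence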;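 further: 0% = blank wells without stimulus and 100% = stimulated no-compound controls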
Target sequence (P35561 whole entry, looked up): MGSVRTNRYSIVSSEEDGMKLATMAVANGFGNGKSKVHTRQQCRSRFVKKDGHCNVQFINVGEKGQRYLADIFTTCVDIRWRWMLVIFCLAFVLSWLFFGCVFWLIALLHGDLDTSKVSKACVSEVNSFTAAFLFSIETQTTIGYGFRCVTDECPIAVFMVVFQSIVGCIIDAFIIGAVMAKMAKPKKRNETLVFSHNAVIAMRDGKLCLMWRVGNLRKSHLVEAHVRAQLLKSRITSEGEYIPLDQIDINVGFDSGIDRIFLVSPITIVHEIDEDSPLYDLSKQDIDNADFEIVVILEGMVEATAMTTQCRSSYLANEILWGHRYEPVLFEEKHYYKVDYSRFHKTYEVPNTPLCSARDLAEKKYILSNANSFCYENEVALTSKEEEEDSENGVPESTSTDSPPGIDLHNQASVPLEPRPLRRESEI
HEK293 Tl flux – counter-screen for Kir2.1 inhibitors: effect in parental HEK293 cells; FluxOR thallium flux fluorescence; 0% = unstimulated blank wells; actives 19% (n = 2,300); shares compounds with KCNQ2 pot; FluxOR signal as % of negative control (100 = no effect), % at 10 µM;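 active means dye signal at least 3 control SD above or below untreated wells in both duplicates, raw fluorescence within 3, either direction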;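 further: percent is based on the flux ratio of peak minus minimum fluorescence over baseline F0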
CHO-K1 Tl ctr – nonspecific thallium flux increase in parental CHO-K1, confirmation, counter-screen for KCNQ2 potentiator project, cell-based, FluxOR thallium flux, duplicate; shares compounds with KCNQ2 pot; parental CHO-K1 cells, FluxOR thallium flux fluorescence; zero = vehicle mean+3SD, 100% = vehicle-minus-blank window; activity increase over 3SD of controls, % at 10 µM; actives 43% (n = 1,200);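 active means signal rise of at least 3 SD above the untreated control mean, in both duplicate wells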;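 further: counter screen of KCNQ2 potentiator hits so any rise reflects channel-independent effects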
KCNQ1 pot spec – human KCNQ1 channel potentiation off-target, confirmation, selectivity assay for KCNQ2 potentiator project, cell-based, CHO, FluxOR thallium flux. actives 28% (n = 1,200). activation over 3SD threshold, % at 10 µM. AID 2283, 2010. CHO KCNQ1 stable, FluxOR thallium flux fluorescence; beyond 3SD, as % of vehicle-control signal. shares compounds with KCNQ2 pot;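 active means fluorescence ratio rise of at least 3 SD of vehicle wells above their mean, in both replicate wells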;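 further: 0% = vehicle mean plus 3 SD and 100% = vehicle minus unstimulated blank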
KCNQ2 pot confirm – rat KCNQ2 channel potentiators, confirmation, cell-based, CHO, FluxOR thallium flux, duplicate; shares compounds with KCNQ2 pot; CHO-KCNQ2 cells, FluxOR thallium flux fluorescence; potentiation, less the hit threshold, % at 10 µM; actives 68% (n = 1,200); AID 2287, 2010;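 active means fluorescence ratio rising 3 SD or more over the vehicle control mean in both replicates, plus primary screen hit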;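 further: peak minus minimum thallium fluorescence divided by baseline after K/Tl stimulus; 0% = vehicle mean plus 3 SD and 100% = vehicle minus unstimulated blank difference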
Kir2-1 sel – mouse Kir2.1 channel activation off-target, confirmation, selectivity assay for KCNQ2 potentiator project, cell-based, HEK293, FluxOR thallium flux | shares compounds with KCNQ2 pot | HEK293 Kir2.1, FluxOR thallium flux fluorescence | activity over 3SD threshold, % at 10 µM | actives 2% (n = 1,200) | AID 2345, 2010;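 active means fluorescence ratio rise of at least 3 SD above the vehicle-control mean, seen in both replicates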;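 further: 0% = vehicle mean plus 3 SD and 100% = vehicle minus no-stimulus blank window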
KCNQ2 W236L pot – potentiators of retigabine-insensitive KCNQ2 W236L, mechanism study for KCNQ2 potentiator project, cell-based, rat KCNQ2 W236L, CHO, automated patch clamp; actives 10% (n = 940); shares compounds with KCNQ2 pot; current increase over 3SD of negative controls (%), stronger effect = higher value, % at 25 µM; automated patch clamp current;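 active means current increase at least 3 SD of the untreated controls above them in both duplicate recordings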
Active calls of the source: *.

Screening CCCN1CCN(C(=O)c2oc3ccccc3c2NC(=O)COc2ccc(OC)cc2)CC1 returned KCNQ2 inh inactive.
`CC(NC(=O)CCc1ccccc1)c1ccc2c(c1)OCO2` (centres undefined) gave KCNQ2 pot 8.5*, KCNQ2 inh inactive, Kir21 confirm inactive, HEK293 Tl flux inactive, CHO-K1 Tl ctr -3, KCNQ1 pot spec -8, KCNQ2 pot confirm 45*, Kir2-1 sel -47 and KCNQ2 W236L pot inactive.
`CCC1(C)Cc2ccccc2-c2nc(NN)[nH]c(=O)c21` (centres undefined) gave KCNQ2 inh inactive.
`CCOC(=O)C1(CC2CCCCO2)CCN(Cc2cc3ccccc3[nH]2)CC1` (centres undefined) gave KCNQ2 pot 8.4*, KCNQ2 inh inactive, CHO-K1 Tl ctr -29, KCNQ1 pot spec -10, KCNQ2 pot confirm -24 and Kir2-1 sel -60.
Cc1cccc(NC(=O)c2ccc(C)c(S(=O)(=O)N3CCCCC3)c2)n1 was read as KCNQ2 inh inactive.
CC1=C(C(=O)NC(C)c2ccccc2)C2(CCC(C)CC2)OC1=O (centres undefined) was read as KCNQ2 inh inactive.
CCOC(=O)c1cc2c(=O)c3ccccc3oc2nc1C was read as KCNQ2 pot 0.29 and KCNQ2 inh inactive.
`Cc1ccc(Sc2ccc(N)cc2C#N)cc1` gave KCNQ2 pot 1.6 and KCNQ2 inh inactive.
Cc1cc(Br)ccc1NC(=O)C1CCN(S(=O)(=O)c2cnc[nH]2)CC1 was read as KCNQ2 pot 0.02 and KCNQ2 inh inactive.
For O=C(NC(Cc1ccccc1)C(=O)O)/C(=C/c1ccc(Cl)cc1)NC(=O)c1ccco1 (centres undefined) the results were KCNQ2 pot 0.5 and KCNQ2 inh inactive.
Screening CC(C)Cn1c(SCC(=O)c2ccc(Cl)s2)nnc1-c1ccco1 returned KCNQ2 pot -6.8, KCNQ2 inh -6.8*, Kir21 confirm 50%* and HEK293 Tl flux 138%*.
COc1cccc(C2c3[nH]c4ccccc4c3C[C@H]3C(=O)N(C4CC4)CC(=O)N23)c1 (some centres undefined) was read as KCNQ2 inh inactive.
For CCCN1CCC(NC23CC4CC(CC(C4)C2)C3)CC1 the results were KCNQ2 pot 0.34, KCNQ2 inh inactive, Kir21 confirm 54%* and HEK293 Tl flux inactive.
For CCOc1ccc(-c2cc(N3C(=O)Nc4ccccc4N3O)n[nH]2)cc1 the results were KCNQ2 pot 0.35 and KCNQ2 inh inactive.
For C/C(=N\NC(=O)c1cc2ccccc2cc1O)c1ccc(C)o1 the results were KCNQ2 pot 6.7*, KCNQ2 inh inactive, Kir21 confirm inactive, HEK293 Tl flux 412%*, CHO-K1 Tl ctr -9, KCNQ1 pot spec 1.0*, KCNQ2 pot confirm 67*, Kir2-1 sel -30 and KCNQ2 W236L pot inactive.
COc1cc([N+](=O)[O-])ccc1NC(=O)NNC(=O)C(C)Oc1ccc(F)cc1F (centres undefined) was read as KCNQ2 inh inactive.
For N#Cc1nc(COc2cccc(Cl)c2)oc1N1CCCC1 the results were KCNQ2 inh inactive.
CC(=O)c1c(C)[nH]c(C(=O)Nc2nc(-c3ccc(Cl)cc3)cs2)c1C was read as KCNQ2 pot 0.73 and KCNQ2 inh inactive.
`Cc1ccc(CC(=O)Nc2ccc(S(=O)(=O)Nc3ncccn3)cc2)cc1` gave KCNQ2 inh inactive.
For O=c1c2cc(Br)ccc2nc(-c2ccccc2)n1O the results were KCNQ2 pot 7.8*, KCNQ2 inh inactive, Kir21 confirm inactive, HEK293 Tl flux 426%*, CHO-K1 Tl ctr -16, KCNQ1 pot spec -16, KCNQ2 pot confirm 50*, Kir2-1 sel -9 and KCNQ2 W236L pot inactive.
Screening CNC[C@@H](Cc1ccccc1)NC[C@@H](CC1CCCCC1)NCCCc1ccccc1 returned KCNQ2 pot -6.2, KCNQ2 inh -6.2*, Kir21 confirm inactive and HEK293 Tl flux inactive.
`CCCCn1c(N)c(N(CC(C)C)C(=O)CC2OC(=O)c3ccccc32)c(=O)[nH]c1=O` (centres undefined) gave KCNQ2 inh inactive.
`Cc1ccc(/C=C(\C#N)C(=O)Nc2cccc(C)n2)cc1` gave KCNQ2 inh inactive.
For Fc1cccc(/C=N/Nc2ccc3ccccc3n2)c1 the results were KCNQ2 pot 12*, KCNQ2 inh inactive, Kir21 confirm inactive, HEK293 Tl flux inactive, CHO-K1 Tl ctr -14, KCNQ1 pot spec -21, KCNQ2 pot confirm -20 and Kir2-1 sel -30.
`COC(=O)c1ccc(Oc2nc(NC(C)C)nc(NC(C)C)n2)cc1` gave KCNQ2 inh inactive.
Screening CCOC(=O)c1cc(-c2ccccc2)nc2ccc(C)cc12 returned KCNQ2 inh inactive.
For O=C(OC1CCCCC1)c1ccc(NC(=O)c2ccco2)cc1 the results were KCNQ2 pot 2.4 and KCNQ2 inh inactive.
CCN1CCN(S(=O)(=O)c2ccc(-c3cc(C)no3)s2)CC1 was read as KCNQ2 pot 0.1 and KCNQ2 inh inactive.
For CCCn1c(=O)c2c(C(=O)OCC)cc(-c3ccco3)nc2n(CCC)c1=O the results were KCNQ2 inh inactive.
For CCC(=O)N(CCC(Cc1ccccc1)c1ccco1)Cc1ccco1 (centres undefined) the results were KCNQ2 inh inactive, Kir21 confirm 54%* and HEK293 Tl flux inactive.
For O=C(O)COC(=O)C1C(c2ccccc2)C(C(=O)O)C1c1ccccc1 (centres undefined) the results were KCNQ2 pot 0.03 and KCNQ2 inh inactive.
For CCn1cc(C2=NC(C)CO2)c2ccccc21 (centres undefined) the results were KCNQ2 pot 0.41 and KCNQ2 inh inactive.
